Records with an inconclusive call do not appear. Where a call stands in place of a potency, no number is given. A number with no mark means an inactive call. Activity calls are given as the source filed them. The call rests on the fitted dose curve; in most records, active means well fitted inhibition curve with a large enough effect; inconclusive means small, poorly fitted or top-dose-only effect; inactive means flat fitted curve, though single readings scatter.
Potency means the concentration at half of the fitted maximal effect.

For one experiment, the system named is MKL-1. Nature of the experiment: qHTS assay to identify novel small-molecules to repurpose for Merkel cell carcinoma treatment (AID 1296009). Further: nearly all actives have a fitted effect of over 60% in size. The settings on record: MCC and control cell lines, CellTiter-Glo viability, 72 h; series mostly up to 46 µM. The essentials: (§1)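 Dose-response viability screen; 72 hr exposure at 37 degree celsius; CellTiter-Glo added, 10 min room temperature, luminescence read; RLUs scaled between no-cell and DMSO wells.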
(In qHTS, concentration-response curves come from the screen itself.)
As to `NC(=O)NC(=O)Cc1ccccc1`, the Potency result was “inactive”.

For `NC(=O)NNc1ccccc1`, the Potency result is “inactive”.

Consider `N[C@H](C(=O)O)c1ccc(O)cc1`, for which the Potency result was “inactive”.

`Nc1ccc(S(=O)(=O)NC(=O)c2ccccc2)cc1`: the Potency entry was “inactive”.

Consider `CCN(CC)CCNC(=O)c1c(C)[nH]c(/C=C2\C(=O)Nc3ccc(F)cc32)c1C`, for which the Potency was 2.99 µM (active).

As to `N[C@H]1C(O)O[C@H](CO)[C@@H](O)[C@@H]1O` (stereo partly drawn), the Potency entry is “inactive”.

As to `O=S(=O)(O)NC1CCCCC1`, the Potency result was “inactive”.

For the compound `OC[C@H]1O[C@@H](O[C@@H]2[C@@H](CO)O[C@](O)(CO)[C@H]2O)[C@H](O)[C@@H](O)[C@H]1O`, the Potency result is “inactive”.

As to `CNCCC(Oc1ccc(C(F)(F)F)cc1)c1ccccc1` (stereo not drawn), the Potency was 26.6 µM (active).

With `CN(C)CCCO[C@@H]1[C@H]2OC(C)(C)O[C@H]2O[C@@H]1C(O)CO` (stereo partly drawn), the Potency entry is “inactive”.

For `C[C@@H]1CC[C@@]2(OC1)O[C@H]1C[C@H]3[C@@H]4CC[C@H]5C[C@@H](O)CC[C@]5(C)[C@H]4CC(=O)[C@]3(C)[C@H]1[C@@H]2C`, the activity change, negative = cytotoxicity is 7.37% [at 4.84 µM].

On to `CSc1ccc2c(c1)N(CCC1CCCCN1C)c1ccccc1S2` (stereo not drawn), for which the Potency was 11.9 µM (active).

For `COCCOC(=O)C1=C(C)NC(C)=C(C(=O)OC/C=C/c2ccccc2)C1c1cccc([N+](=O)[O-])c1` (stereo not drawn), the Potency is 21.1 µM (active).

`C[C@H]1O[C@@H](n2cc(F)c(=O)[nH]c2=O)[C@H](O)[C@@H]1O`: the Potency result was “inactive”.

For `O=S(=O)(O)c1cc(I)c(O)c2ncccc12`, the Potency entry was “inactive”.

As to `CN1[C@@H]2CC(OC(=O)[C@H](CO)c3ccccc3)C[C@H]1[C@@H]1O[C@@H]12` (stereo partly drawn), the Potency entry was “inactive”.

As to `CC1(C)OC(=O)NC1=O`, the Potency result was “inactive”.

In the case of `CCCCCCCCCCCCCCCCCCOCC(O)CO` (stereo not drawn), the Potency entry was “inactive”.

For the compound `CC(=O)CCC(=O)O`, the Potency result is “inactive”.

Take `C=CCn1c(=O)n([C@@H]2O[C@H](CO)[C@@H](O)[C@H]2O)c2nc(N)[nH]c(=O)c21`: the Potency entry is “inactive”.

With `CC(=O)c1ccc2c(c1)N(CCCN(C)C)c1ccccc1S2`, the Potency entry was “inactive”.

With `CC1(C)CO[C@@H](CC(=O)O)CN1`, the Potency entry was “inactive”.

In the case of `COc1ccc2cc1Oc1ccc(cc1)C[C@H]1c3c(cc4c(c3Oc3cc5c(cc3OC)CCN(C)[C@@H]5C2)OCO4)CCN1C`, the Potency was 23.7 µM (active).

For the compound `CN(C)CCCN1c2ccccc2Sc2ccc(Cl)cc21`, the Potency was 23.7 µM (active).

`C[C@H](N)[C@H](O)c1cccc(O)c1`: the Potency result was “inactive”.

Consider `Cc1cc(O)cc2c1O[C@](C)(CCC[C@H](C)CCC[C@H](C)CCCC(C)C)CC2`, for which the Potency entry is “inactive”.

Turning to `CCN(CC)CCCC(C)Nc1c2ccc(Cl)cc2nc2ccc(OC)cc12` (stereo not drawn), the Potency was 15 µM (active).

Consider `CC(=O)NC(Cc1ccccc1)C(=O)O` (stereo not drawn), for which the Potency entry was “inactive”.

For `CNCC(O)c1ccc(O)c(O)c1` (stereo not drawn), the Potency is 16.8 µM (active).

Turning to `CC[C@@]1(c2ccccc2)NC(=O)N(C)C1=O`, the Potency entry is “inactive”.

Another experiment relates to MKL-2. Described as above. The conditions noted are these: MCC and control cell lines, CellTiter-Glo viability, 72 h; series mostly up to 46 µM. The essentials: as §1
On the technique in general: ATP-based viability assays read luminescence as a measure of living cells.
Turning to `NC(=O)NC(=O)Cc1ccccc1`, the Potency entry is “inactive”.

As for `NC(=O)NNc1ccccc1`, the Potency result is “inactive”.

For `N[C@H](C(=O)O)c1ccc(O)cc1`, the Potency result is “inactive”.

Take `Nc1ccc(S(=O)(=O)NC(=O)c2ccccc2)cc1`: the Potency result is “inactive”.

Regarding `CCN(CC)CCNC(=O)c1c(C)[nH]c(/C=C2\C(=O)Nc3ccc(F)cc32)c1C`, the Potency is 2.99 µM (active).

Take `N[C@H]1C(O)O[C@H](CO)[C@@H](O)[C@@H]1O` (stereo partly drawn): the Potency entry was “inactive”.

Regarding `O=S(=O)(O)NC1CCCCC1`, the Potency result is “inactive”.

For `OC[C@H]1O[C@@H](O[C@@H]2[C@@H](CO)O[C@](O)(CO)[C@H]2O)[C@H](O)[C@@H](O)[C@H]1O`, the Potency result was “inactive”.

Regarding `CN(C)CCCO[C@@H]1[C@H]2OC(C)(C)O[C@H]2O[C@@H]1C(O)CO` (stereo partly drawn), the Potency result was “inactive”.

For `C[C@@H]1CC[C@@]2(OC1)O[C@H]1C[C@H]3[C@@H]4CC[C@H]5C[C@@H](O)CC[C@]5(C)[C@H]4CC(=O)[C@]3(C)[C@H]1[C@@H]2C`, the activity change, negative = cytotoxicity was 2.92% [at 4.84 µM].

For `CNCCCC1c2ccccc2C=Cc2ccccc21`, the Potency is 21.1 µM (active).

Consider `CSc1ccc2c(c1)N(CCC1CCCCN1C)c1ccccc1S2` (stereo not drawn), for which the Potency was 3.35 µM (active).

With `CC(=O)O[C@@]12CO[C@@H]1C[C@H](O)[C@@]1(C)C(=O)[C@H](O)C3=C(C)[C@@H](OC(=O)[C@H](O)[C@@H](NC(=O)OC(C)(C)C)c4ccccc4)C[C@@](O)([C@@H](OC(=O)c4ccccc4)[C@H]21)C3(C)C`, the Potency result is “inactive”.

On to `C[C@H]1O[C@@H](n2cc(F)c(=O)[nH]c2=O)[C@H](O)[C@@H]1O`, for which the Potency entry is “inactive”.

On to `O=S(=O)(O)c1cc(I)c(O)c2ncccc12`, for which the Potency result is “inactive”.

With `CC1(C)OC(=O)NC1=O`, the Potency entry was “inactive”.

Consider `CCCCCCCCCCCCCCCCCCOCC(O)CO` (stereo not drawn), for which the Potency entry is “inactive”.

As to `CC(=O)CCC(=O)O`, the Potency entry was “inactive”.

As for `C=CCn1c(=O)n([C@@H]2O[C@H](CO)[C@@H](O)[C@H]2O)c2nc(N)[nH]c(=O)c21`, the Potency result is “inactive”.

As for `CC1(C)CO[C@@H](CC(=O)O)CN1`, the Potency entry was “inactive”.

Regarding `COc1ccc2cc1Oc1ccc(cc1)C[C@H]1c3c(cc4c(c3Oc3cc5c(cc3OC)CCN(C)[C@@H]5C2)OCO4)CCN1C`, the Potency is 3.35 µM (active).

On to `C[C@H](N)[C@H](O)c1cccc(O)c1`, for which the Potency entry is “inactive”.

Consider `COC(=O)C1=C(C)NC(C)=C(C(=O)OC)C1c1ccccc1[N+](=O)[O-]`, for which the Potency was 23.7 µM (active).

Consider `Cc1cc(O)cc2c1O[C@](C)(CCC[C@H](C)CCC[C@H](C)CCCC(C)C)CC2`, for which the Potency result is “inactive”.

Turning to `CCN(CC)CCCC(C)Nc1c2ccc(Cl)cc2nc2ccc(OC)cc12` (stereo not drawn), the Potency is 3.35 µM (active).

Regarding `CC(=O)NC(Cc1ccccc1)C(=O)O` (stereo not drawn), the Potency result was “inactive”.

As for `CNCC(O)c1ccc(O)c(O)c1` (stereo not drawn), the Potency is 13.3 µM (active).

For `CC[C@@]1(c2ccccc2)NC(=O)N(C)C1=O`, the Potency entry is “inactive”.

The values above are taken from PubChem BioAssay (NCATS).
